“And” between values parts separate entries of the source, which are not always exact repeats. Equal values may be shown once. Where a name gives a salt, the structure may show the parent alone.

The record followed here is the supplement of paper PMC10981050.

The assay concerns K562. The assay can be described thus: cell viability relative to vehicle control; higher = less cytotoxic. The conditions noted are these: 10 µM; SRSF2 genotype: SRSF2 P95H/wt. The method, boiled down: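 Screening covered the Selleck bioactive, kinase and epigenetic probe libraries, less identity-inconsistent compounds, on CRISPR-edited mutant clones and isogenic wild-type clones of four leukaemia lines. Cells, at 2000 per well in 50 µL medium, received a single 10 µM acoustically dispensed dose. After 48 h the supernatant was removed and CellTiter-Glo luminescence was read. Viability was analysed in Genedata Screener as percent of the on-plate vehicle control.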
Usually cell viability stands for a read-out of living cells in per cent, often relative to untreated cells. Take `OCC1OC(OC2OC(CO)C(O)C(O)C2O)C(O)C(O)C1O` [D-(+)-Trehalose Anhydrous]: the cell viability is 109% and 105%. Take `CCCCCCCCCCCCCCCCCC[N+](C)(C)C` [Trimethyloctadecylammonium bromide]: the cell viability was 13.1% and 20%. Under `CC(C)c1cc(-c2ccc(F)c3ccccc23)nc(N)n1` stands 95.5% and 96.7%; under `Cc1nc2n(c(=O)c1CCN1CCC(c3noc4cc(F)ccc34)CC1)CCCC2` [Risperidone (Risperdal)], 93.6% and 101%; under `Cc1[nH]c2ccccc2c1C1=C(NCCc2ccc(F)cc2)C(=O)N(C)C1=O`, 97% and 105%. Under `Cc1nc(N)sc1-c1ccnc(Nc2ccc(N3CCOCC3)cc2)n1` stands 59.9% and 67.6%. Consider `CN(C)CCC(c1ccc(Br)cc1)c1ccccn1` (centres undefined) [Brompheniramine hydrogen maleate], for which the cell viability is 95.3% and 97.4%. Under `C[S+](CC[C@H](N)C(=O)[O-])C[C@H]1O[C@@H](n2cnc3c(N)ncnc32)[C@H](O)[C@@H]1O` (some centres undefined) [Ademetionine disulfate tosylate] stands 105% and 97.3%. Take `CNCc1cc(-c2ccccc2F)n(S(=O)(=O)c2cccnc2)c1` [Vonoprazan Fumarate (TAK-438)]: the cell viability was 94.5% and 98%.

As for `C=CC(=O)N1CC[C@@H](Oc2nc(Nc3ccc(N4CCC(N5CCN(C)CC5)CC4)cc3)c(C(N)=O)nc2CC)C1` [ASP8273 (Naquotinib)], the cell viability was 51.2% and 34.1%.

`CC(=O)NC[C@H]1CN(c2ccc(N3CCOCC3)c(F)c2)C(=O)O1` [Linezolid (Zyvox)]: the cell viability is 81.9% and 81.7%. Turning to `CC(C)=CCC[C@](C)(O[C@@H]1O[C@H](CO)[C@@H](O)[C@H](O)[C@H]1O)[C@H]1CC[C@]2(C)[C@@H]1[C@H](O)C[C@@H]1[C@@]3(C)CC[C@H](O)C(C)(C)[C@@H]3[C@@H](O[C@@H]3O[C@H](CO)[C@@H](O)[C@H](O)[C@H]3O[C@@H]3OC[C@@H](O)[C@H](O)[C@H]3O)C[C@]12C` [Notoginsenoside R1], the cell viability was 98.4% and 101%. With `CC#CC(=O)Nc1ccc2ncnc(Nc3cccc(Br)c3)c2c1`, the cell viability was 7.91% and 17.6%. With `Cc1cccc(C#Cc2ccccc2)n1` the figure was 97.1% and 102%; with `CO/N=C(\C(=O)N[C@@H]1C(=O)N2C(C(=O)O)=C(CSc3nnnn3C)CS[C@H]12)c1csc(N)n1` [Cefmenoxime hydrochloride], 96.7% and 90.3%; with `CC1(C)CC(=O)c2c(C(F)(F)F)nn(-c3ccc(C(N)=O)c(N[C@H]4CC[C@H](O)CC4)c3)c2C1`, 23.7% and 29.5%.

As to `CC1(C)C=Cc2c(ccc3c2OC[C@@H](c2ccc(O)cc2O)C3)O1` [Glabridin], the cell viability is 77.9% and 80.4%. With `COc1cccc(-c2cc(NCc3ccc4c(c3)OCO4)nc(N)n2)c1` [Wnt agonist 1], the cell viability was 9.55% and 31.1%. With `CNC1CCC(N(Cc2cccc(-c3ccncc3)c2)C(=O)c2sc3ccccc3c2Cl)CC1` (centres undefined) [Smoothened Agonist (SAG) HCl] the figure was 18.8% and 30.6%. Under `NCCCCCNCC12CC3CC(CC(C3)C1)C2` [IEM 1754 dihydrobroMide] stands 102% and 104%; under `NC(=S)c1ccncc1` [Thioisonicotinamide], 107% and 101%; under `C[C@@]1(F)[C@H](O)[C@@H](CO)O[C@H]1n1ccc(=O)[nH]c1=O` [2'-deoxy-2'-fluoro-2'-C-methyluridine], 93.6% and 89.6%. With `Nc1cccc2c1CN(C1CCC(=O)NC1=O)C2=O` (centres undefined) [Lenalidomide (CC-5013)] the figure was 98.2% and 96.6%; with `Cc1ccccc1N1C(=O)c2cc(S(N)(=O)=O)c(Cl)cc2NC1C` (centres undefined) [Metolazone (Zaroxolyn)], 104% and 99.9%; with `CCC/C=C1\OC(=O)C2=C1CCC=C2` [Ligustilide], 84.1% and 83.7%.

On to `OC[C@@H](O)[C@@H](O)[C@H](O)[C@H](O)CO` [D-Mannitol (Osmitrol)], for which the cell viability was 98% and 97.7%. Under `CN(C)CCCN1c2ccccc2Sc2ccc(Cl)cc21` [Chlorpromazine HCl] stands 75.5% and 73.7%; under `CCOC(=O)c1ccc(C#Cc2ccc3c(c2)C(C)(C)CCS3)nc1` [Tazarotene (Avage)], 81% and 84.7%; under `OC[C@H]1O[C@@H](OCCc2ccc(O)cc2)[C@H](O)[C@@H](O)[C@@H]1O` [Salidroside (Rhodioloside)], 101% and 105%.

As to `C=C[C@]1(C)C[C@@H](OC(=O)CSC(C)(C)CNC(=O)[C@H](N)C(C)C)[C@]2(C)[C@H](C)CC[C@]3(CCC(=O)[C@H]32)[C@@H](C)[C@@H]1O` [Valnemulin HCl], the cell viability is 83.2% and 84.6%. Regarding `CCS(=O)(=O)CCn1c([N+](=O)[O-])cnc1C` [Tinidazole], the cell viability was 96.7% and 92.4%.

With `O=C(Cc1ccc(-c2ccc(OCCN3CCOCC3)cc2)cn1)NCc1ccccc1`, the cell viability was 10.7% and 34.3%. With `COC(=O)C1=C(C)NC(C)=C(C(=O)OCCN2CCN(C(c3ccccc3)c3ccccc3)CC2)C1c1cccc([N+](=O)[O-])c1` (centres undefined) [Manidipine dihydrochloride (CV-4093)] the figure was 60.3% and 62.1%. As for `O=S(=O)(O)c1cc(O)ccc1O` [Calcium Dobesilate], the cell viability is 104% and 94.7%. Regarding `CC(=O)OCC(=O)[C@@]1(O)[C@H](C)C[C@H]2[C@@H]3CCC4=CC(=O)C=C[C@]4(C)[C@@]3(F)[C@@H](O)C[C@@]21C` [Dexamethasone acetate], the cell viability is 105% and 106%. For the molecule `O=C([O-])c1ccccc1O.[Na+]` [Sodium salicylate], the cell viability was 93.7% and 88.7%. Under `C=C1C(=O)O[C@@H]2C[C@@]3(C)CCCC(=C)[C@@H]3C[C@H]12` [Isoalantolactone] stands 27.5% and 44.2%; under `c1ccc(Cn2c(-c3ccc(OCC(C4CCNCC4)n4c(-c5ccccc5)nc5ccccc54)cc3)nc3ccccc32)cc1` (centres undefined) [Deltarasin], 0.43% and 0.39%; under `O=C(Nc1ccccc1-c1cn2c(CN3CCNCC3)csc2n1)c1cnc2ccccc2n1`, 0.23% and 0.19%.
